Tau fibril FP: qHTS for Inhibitors of Tau Fibril Formation, Fluorescence Polarization; Potency, µM (doses to about 57.7 µM), inactives show at the highest dose activity, negative = inhibition, actives largely listed as inhibitors; 280,000 compounds, 0.39% hits; K18 P301L tau heparin fibrillization, Alexa594 FP, 6 h; further: nearly all actives have a fitted effect of over 55% in size
Target sequence (P10636 561-689 P618L limits assumed): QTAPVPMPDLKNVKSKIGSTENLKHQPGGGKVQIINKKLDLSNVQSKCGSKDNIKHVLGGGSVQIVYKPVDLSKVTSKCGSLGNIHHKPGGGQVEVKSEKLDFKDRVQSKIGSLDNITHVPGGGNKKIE
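Human K18 P301L fragment (15 uM unlabeled plus 0.24 uM Alexa 594-labeled) in 100 mM sodium acetate pH 7 with compound, aggregation induced by 20 uM heparin for 6 hr at 37 C. ThT (30 uM) added for 1 hr, then Alexa 594 FP read.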
Tau fluor counter: Counterscreen qHTS for Inhibitors of Tau Fibril Formation, Fluorescence Polarization; tau K18 P301L Alexa594 fluorescence, heparin fibrillization; Potency, µM (highest dose often 57.7 µM), for inactives: top-dose activity change, negative = decrease; 280,000 compounds, 0.93% hits; AID 1463, 2008; further: nearly all actives have a fitted effect of over 55% in size
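Human K18 P301L tau (15 uM unlabeled plus 0.24 uM Alexa 594-labeled, final) in 100 mM sodium acetate pH 7 was mixed with compound and 20 uM heparin and incubated 6 hr at 37 C.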
Luc counter: Counterscreen for Luciferase (Kinase-Glo TM) Inhibition. Luciferin 4-monooxygenase (Photuris pensylvanica), Q27757. Kinase-Glo luciferase, ATP luminescence, 8 min. Potency, µM (doses to about 38.3 µM), for the others: top-dose activity change, negative = inhibition, most hits filed as inhibitors. 200,000 compounds, 0.28% hits. AID 1379, 2008; further: nearly all actives have a fitted effect of over 60% in size
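Compounds were added to a substrate mix at pH 7.2 (50 mM imidazole, 10 uM ATP, within the enzyme's linear range), followed by Kinase-Glo detection reagent; luminescence was measured after 8 minutes at ambient temperature.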
Tau ThT inhib: qHTS for Inhibitors of Tau Fibril Formation, Thioflavin T Binding | Microtubule-associated protein tau (Homo sapiens), P10636 | recombinant tau K18 P301L (four-repeat tau fragment), heparin-induced fibrillization, ThT fluorescence | Potency, µM (highest dose often 57.4 µM), for inactives: at the highest dose activity, negative = inhibition, actives largely listed as inhibitors | 270,000 compounds, 2.1% hits | AID 1460, 2008; further: nearly all actives have a fitted effect of over 55% in size
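Aggregation was driven by heparin (20 uM final) acting on recombinant tau […] bearing P301L in 100 mM sodium acetate pH 7; fibrils were detected with Thioflavin T.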
NPSR antag: qHTS Assay for Antagonists of the Neuropeptide S Receptor: cAMP Signal Transduction; Q6W5P4; CHO-NPSR cells, cAMP TR-FRET, antagonist mode; Potency, µM (series often up to 38.3 µM), for the others: at the top dose activity change, negative = inhibition, actives largely listed as inhibitors; 220,000 compounds, 1% hits; further: nearly all actives have a fitted effect of over 50% in size
Target sequence (Q6W5P4 whole entry, looked up): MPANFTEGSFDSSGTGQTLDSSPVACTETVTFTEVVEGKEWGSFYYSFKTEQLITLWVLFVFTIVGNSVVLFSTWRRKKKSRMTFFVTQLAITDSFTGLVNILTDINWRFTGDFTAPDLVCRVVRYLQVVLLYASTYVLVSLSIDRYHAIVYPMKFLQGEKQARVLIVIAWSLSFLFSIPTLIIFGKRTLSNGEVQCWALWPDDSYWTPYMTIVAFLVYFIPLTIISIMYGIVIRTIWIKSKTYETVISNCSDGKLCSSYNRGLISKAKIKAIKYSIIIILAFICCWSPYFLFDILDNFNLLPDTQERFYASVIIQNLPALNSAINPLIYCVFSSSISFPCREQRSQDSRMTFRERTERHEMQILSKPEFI
* hit, by the source's call; u = inconclusive; x = no result shown; [ ] = another dose, or the depositor's remark. An excerpt weighted towards active compounds, which were near 3.3% of everything screened. The call rests on the fitted dose curve; in most records, active means well fitted curve in the direction sought with a large enough effect; inconclusive means small, poorly fitted or top-dose-only effect, or another doubt; inactive means no such curve, though single readings can be large; an effect the other way counts as inactive or inconclusive. On the % scale 0 is the no-effect control and ±100 the full control effect; potency means the concentration at half of the fitted maximal effect.

SMILES | Tau fibril FP | Tau fluor counter | Luc counter | Tau ThT inhib | NPSR antag
O=C1CCCCCN1Sc1ccccc1 | u | -13% | x | 14µM* | 2%[46.1 µM]
CCOCCCNC1=C(Cl)C(=O)c2ccccc2C1=O | u | u | x | 16µM* | u
Cc1c(/C=N/Nc2ccc([N+](=O)[O-])cn2)c2ccccc2n1Cc1ccccc1 | 8% | u | x | u | -1%
COc1ccc2oc(=O)c(-c3csc(-c4ccc(Br)cc4)n3)cc2c1 | -11% | -10% | x | 6% | x
COc1ccc(CNC(=O)C2CCN(C(=O)N3CCOc4ccc(Cl)cc43)CC2)cc1 | -4% | -16% | x | u | x
COc1ccc(-c2cc(=O)[nH][nH]2)cc1 | u | -27% | -4% | 2.2µM* | -13%[46.1 µM]
Cc1ccc(C)c(Cn2c(=O)n(-c3ccc(Cl)cc3)c(=O)c3c(C)c(C)sc32)c1 | 0% | -3% | x | 1% | x
Cn1c(CNC(=O)CSc2nc(-c3ccccc3F)nc3cc(=O)[nH]n23)nc2ccccc21 | 2% | -3% | x | -5% | x
CCN(CC)c1ccc(/C=c2/sc3nnc(-c4ccccc4C)n3c2=O)cc1 | 5% | -10% | 4% | u | -21%[46.1 µM]
COc1ccc(NC(=O)Cc2ccc(NC(=O)N3CCCCc4ccccc43)cc2)c(OC)c1 | 4% | -7% | x | -5% | x
CCN(CC)c1ccc(NC(=O)Nc2ccc(C(C)=O)cc2)cc1 | 8% | 14µM*[quencher] | 1% | u | -23%[46.1 µM]
O=C(Nc1nc2c(s1)CCCC2)Oc1ccccc1 | 0% | 1% | 1% | -9% | -6%[46.1 µM]
Cc1cc2n(n1)C(c1cn(-c3ccccc3)nc1C)Nc1ccccc1-2 (stereo not drawn) | -9% | -19% | 3% | -7% | -4%[46.1 µM]
COC(=O)c1ccc(NC(=S)Nc2ccc(O)cc2)cc1 | 1% | -13% | 1% | -15% | 8%
CC(=O)NC(=S)Nc1ccc(-c2nc3ccc(C)cc3s2)cc1 | -10% | -14% | -5% | u | 10µM*
Cc1ccc(Nc2c(-c3ccccn3)nc3cc(C)ccn23)cc1 | 9% | -26% | -3% | u | u
COC(=O)c1ccc(Nc2nc(-c3ccccc3Cl)nc3ccccc23)cc1 | 13µM* | u | x | 11% | x
CCOc1ccccc1NC(=O)C(C)n1nnc2sc3c(c2c1=O)CCCC3 (stereo not drawn) | -5% | -5% | x | -5% | x
O=[N+]([O-])c1ccc(-c2nc(-c3ccc(F)cc3)c(-c3ccncc3)[nH]2)cc1 | u | 20µM*[quencher] | -6% | 14µM* | 7.9µM*
N#C/C(=C\c1ccc(Sc2ccccc2)o1)c1nc2ccccc2[nH]1 | u | -27% | -16% | 3% | -42%
CN1CCc2nc3sc(C(=O)NCc4ccccc4)c(N)c3cc2C1 | -12% | u | 1% | 14µM* | 13µM*
COc1ccc2c(c1)O[C@@H](c1cccc(C(F)(F)F)c1)[C@H](OC(=O)NC1CCCC1)C2=O | 2% | -11% | 1% | -9% | x
Cc1ccsc1C(=O)N/N=C/C=C/c1ccccc1[N+](=O)[O-] | 3% | -11% | -2% | u | -25%[46.1 µM]
COc1cc(/C=C/C(=O)C2C(=O)C=C(C)OC2=O)cc(OC)c1O (stereo not drawn) | -7% | -24% | -7% | u | -27%
C/C(=N\NC(=O)c1ccc([N+](=O)[O-])cc1)c1c(O)cc(C)oc1=O | 9% | -15% | 7% | 4.5µM* | -36%
SMILES | Tau fibril FP | Tau fluor counter | Luc counter | Tau ThT inhib | NPSR antag
COc1ccc2c(c1OC)C(Cc1ccccc1)N1CCc3cc4c(cc3C1=C2)OCO4 (stereo not drawn) | -11% | u | -19% | 16µM* | x
CCOc1ccc(C(=O)Nc2ccc3oc(-c4ccc(C)cc4C)nc3c2)cc1Br | -12% | -15% | x | u | x
Cc1cccc(-c2nc(CCNC(=O)Cc3ccccc3)cs2)c1 | 8% | -2% | x | -11% | x
O=c1[nH]c2ccc(NCc3ccc(-c4ccc(Br)cc4)o3)cc2[nH]1 | 12% | -17% | x | -14% | x
Cc1[nH]n(-c2ncc(-c3ccc(Cl)cc3)s2)c(=O)c1C(c1ccc(Cl)cc1)C(C#N)C#N (stereo not drawn) | 40µM* | u | -1% | 11µM* | -26%[46.1 µM]
O=c1ccc2cc3c([nH]c4ccc(Br)cc43)oc-2c1O | u | u | -4% | 14µM* | -3%[46.1 µM]
Cc1c(N=C2C=C(Br)C(=O)C(Br)=C2)c(=O)n(-c2ccccc2)n1C | 25µM* | 16µM*[quencher] | u | 16µM* | -28%
CCOc1ccc(-c2[nH]ncc2Oc2cccc(OC)c2)c(O)c1 | u | 16µM*[quencher] | -2% | u | -23%[46.1 µM]
CCOc1ccc(/C=N/N(C)c2ccccc2)cc1OC | u | u | 6% | 7.9µM* | -23%[46.1 µM]
O=C(CSCc1ccccc1Cl)N1CCN(c2ccc(Cl)cc2)CC1 | 10% | -29% | x | u | x
CCOC(=O)Cn1c(=O)n(C2CCCCC2)c2nc(-c3ccccc3Cl)nc(C(N)=O)c21 | -2% | -17% | x | -12% | x
Oc1c(N=Nc2ccccc2)sc2ccccc12 | 4% | -23% | x | 2.5µM* | u
COc1ccccc1CNC(=O)CCC1N=C2c3ccccc3N=C(SCc3ccc(C)cc3)N2C1=O (stereo not drawn) | 0% | 2% | x | 0% | x
CCCc1nc2ccccc2c(C(=O)OCC(=O)Nc2ccc(S(=O)(=O)N3CCOCC3)cc2)c1CC | u | u | -3% | 0% | 10µM*
CCOC(=O)c1cc2c(=O)n3ccccc3nc2n(C(C)C)c1=NC(=O)c1cc2ccccc2o1 | -1% | -20% | x | -18% | x
O=C(CN1C(=O)NC(Cc2c[nH]c3ccccc23)C1=O)Nc1cccc(S(=O)(=O)N2CCCCCC2)c1 (stereo not drawn) | -10% | 14µM*[quencher] | 2% | -4% | -17%
COc1cc(-c2nc3ccccn3c2/N=C/c2cc(OC)c(O)cc2Cl)ccc1O | u | u | x | 14µM* | -39%
COc1ccc(-c2[nH]c3ccccc3c2SCCNC(=O)c2ccc(S(=O)(=O)N(C)C)cc2)cc1 | 3% | 4µM*[quencher] | x | -10% | x
COc1cc(/C=C2\C(C)=C(C#N)c3nc(N)c(C#N)c(C)c32)ccc1OCC(=O)O | u | u | x | 14µM* | 24%
COc1ccc(C(=O)/C=C/c2cn(CN3CCN(C)CC3)c3ccccc23)cc1 | 0% | 18µM*[quencher] | -3% | 13µM* | -24%[46.1 µM]
CCN1/C(=C\c2ccc3cc(C)ccc3[n+]2CC)Sc2cc(C)c(C)cc21 | u | u | -11% | 7.9µM* | -25%
COc1c(OC(C)=O)ccc(/C=C/c2ccc3ccccc3n2)c1[N+](=O)[O-] | u | 16µM*[quencher] | 3% | 10µM* | -26%[46.1 µM]
